Pol kappa inh: qHTS for Inhibitors of Polymerase Kappa. DNA polymerase kappa (Homo sapiens), Q9UBT6. purified Pol kappa, fluorescent DNA synthesis assay, 10 min. Potency, µM (series often up to 107 µM), inactives show at the highest dose activity, negative = inhibition, hits mostly inhibitors. hit rate 0.53% among 400,000; also: potency is read from the fitted curve at half-maximal effect; % is scaled to controls: 0 for no effect and ±100 for the full control effect
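Activity was followed as the change in fluorescence between reads at 0 and 10 min after starting the reaction with 50 nM substrate. Beforehand, 10 nM polymerase had been preincubated with compound for 15 min at room temperature.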
WRN helicase inh: qHTS for Inhibitors of WRN Helicase; Bifunctional 3'-5' exonuclease/ATP-dependent helicase WRN (Homo sapiens), Q14191; WRN helicase unwinding, fluorescent forked duplex, kinetic; Potency, µM (highest dose often 114 µM), without a hit: at the top dose activity change, negative = inhibition, most hits filed as inhibitors; hit rate 0.46% among 360,000; AID 651768, 2012; also: potency is read from the fitted curve at half-maximal effect; % is scaled to controls: 0 for no effect and ±100 for the full control effect; nearly all actives have a fitted effect of over 55% in size
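Screening of the MLSMR collection measured strand separation of a quenched forked DNA duplex (100 nM) by 20 nM WRN with 2 mM ATP, all final. Compounds were preincubated with enzyme 15 min at room temperature.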
POLI inh: qHTS for Inhibitors of Polymerase Iota; hit rate 1% among 390,000; AID 588590, 2011; Potency, µM (highest dose often 115 µM), without a hit: top-dose activity, negative = inhibition, usual class: inhibitors; Pol iota fluorescent replication assay, 10 min; also: potency is read from the fitted curve at half-maximal effect
Target sequence (Q9UNA4 whole entry, looked up): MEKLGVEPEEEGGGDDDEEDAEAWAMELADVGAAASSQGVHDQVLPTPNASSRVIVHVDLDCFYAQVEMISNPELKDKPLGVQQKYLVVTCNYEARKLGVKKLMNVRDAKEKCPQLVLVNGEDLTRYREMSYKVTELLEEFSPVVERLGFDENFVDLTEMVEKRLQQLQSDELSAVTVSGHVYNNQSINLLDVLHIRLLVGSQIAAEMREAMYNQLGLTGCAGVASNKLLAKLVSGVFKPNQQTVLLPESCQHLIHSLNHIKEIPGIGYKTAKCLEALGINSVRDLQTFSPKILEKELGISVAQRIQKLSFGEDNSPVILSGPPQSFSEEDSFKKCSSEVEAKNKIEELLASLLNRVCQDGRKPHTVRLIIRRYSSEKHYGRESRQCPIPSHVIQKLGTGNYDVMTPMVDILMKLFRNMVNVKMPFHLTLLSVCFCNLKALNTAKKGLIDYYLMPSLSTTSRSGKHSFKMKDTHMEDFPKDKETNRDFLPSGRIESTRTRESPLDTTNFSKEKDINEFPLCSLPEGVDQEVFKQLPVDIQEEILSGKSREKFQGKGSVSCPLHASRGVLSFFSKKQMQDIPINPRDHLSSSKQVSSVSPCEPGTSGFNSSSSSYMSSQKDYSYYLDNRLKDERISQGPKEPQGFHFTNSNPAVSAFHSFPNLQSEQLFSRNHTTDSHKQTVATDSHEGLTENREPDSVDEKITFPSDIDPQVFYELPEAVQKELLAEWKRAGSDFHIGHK
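Pol iota at 10 nM preincubated 15 min with compounds at room temperature; reaction started with fluorescent substrate, 50 nM final. Fluorescence read kinetically at 0 and 10 min; buffer-only wells as negative control.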
Pol beta inh-1: qHTS Assay for Inhibitors of DNA Polymerase Beta; AID 485314, 2010; hit rate 1.3% among 340,000; Pol beta primer extension/strand displacement, fluorescence kinetic; Potency, µM (top dose mostly 114 µM), for inactives: at the top dose activity change, negative = inhibition, actives largely listed as inhibitors; also: potency is read from the fitted curve at half-maximal effect; % is scaled to controls: 0 for no effect and ±100 for the full control effect
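Enzyme-only controls used 10 nM Pol beta; buffer lacking enzyme served as negative control. Compound preincubated 15 min, then 50 nM substrate added; 0 and 10 min reads at room temperature.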
FEN1 inhibitor: qHTS Assay for the Inhibitors of Human Flap endonuclease 1 (FEN1). hit rate 0.35% among 390,000. P39748. AID 588795, 2011. Potency, µM (top dose mostly 114 µM), for the others: at the highest dose activity change, negative = inhibition, most hits filed as inhibitors. Recombinant FEN1 flap cleavage, fluorescence, 15 min; also: potency is read from the fitted curve at half-maximal effect; % is scaled to controls: 0 for no effect and ±100 for the full control effect; nearly all actives have a fitted effect of over 65% in size
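Steps: FEN1 (10 nM) dispensed; compound added by pin tool; 15 min at room temperature; substrate added to 50 nM final; reads at 0 min and 15 min; data normalized and fitted (four-parameter Hill).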
POLH inh: qHTS for Inhibitors of Polymerase Eta. Potency, µM (highest dose often 114 µM), for the others: top-dose activity change, negative = inhibition, hits mostly inhibitors. hit rate 1.2% among 390,000. recombinant Pol eta, fluorescent DNA replication assay. DNA polymerase eta (Homo sapiens), Q9Y253; also: potency is read from the fitted curve at half-maximal effect; % is scaled to controls: 0 for no effect and ±100 for the full control effect
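Fluorescent replication assay: 50 nM final substrate added after a 15 min room-temperature compound preincubation with 10 nM enzyme. Signal taken at 0 min and again at 10 min.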
Pol beta inh-2: Inhibitors of DNA Polymerase Beta: Hit validation; shares compounds with Pol beta inh-1; Pol beta primer extension/strand displacement, fluorescence kinetic; Potency, µM, hits mostly inhibitors; hit rate 87% among 250; calls by dose curve; also: potency is read from the fitted curve at half-maximal effect
Klenow inh: Inhibitors of DNA Polymerase Beta: Hit Validation in Klenow Fragment Assay | Klenow exo- polymerase counter-screen, fluorescent DNA substrate | AID 540300, 2011 | activity change, negative = inhibition, % at 57.1 µM | shares compounds with Pol beta inh-1 | 250 tested, under 10 active
HIV RT inh: Inhibitors of DNA Polymerase Beta: Hit Validation in HIV-RT Assay; shares compounds with Pol beta inh-1; HIV-1 RT polymerase activity, counter-screen; activity % (negative = inhibition, positive = activation), % at 57.1 µM; 250 tested, under 10 active; AID 540301, 2011
POLB inh gel: Inhibitors of DNA Polymerase Beta: Hit Validation in Radiolabeled Extension Assay. shares compounds with Pol beta inh-1. AID 540325, 2011. radiolabeled primer extension gel assay, phosphorimager. hit rate 91% among 110. inhibition, % at 10 µM;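 active = inhibition at 10 µM of 30% or more; inconclusive = no clear call, values can overlap the other calls; inactive = inhibition at 10 µM under 30%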
* hit, by the source's call; ? = inconclusive; / = no result given; [ ] = remark or other dose. Compounds with a hit are over-represented: about 2.4% of the library has one in this group of screens. Unless noted, calls follow the shape of the dose curve; as a rule, active = well fitted curve in the direction sought with a large enough effect; inconclusive = small, poorly fitted or top-dose-only effect, or another doubt; inactive = no such curve, though single readings can be large; an effect the other way counts as inactive or inconclusive.

SMILES	Pol kappa inh	WRN helicase inh	POLI inh	Pol beta inh-1	FEN1 inhibitor	POLH inh	Pol beta inh-2	Klenow inh	HIV RT inh	others
CCN(CC)S(=O)(=O)c1ccc(N2CCOCC2)c(NC(=O)c2c3c(nc4ccccc24)CCC3)c1	?	-26%	32µM*	8.9µM*	-6%	35µM*	25*	-22	19	POLB inh gel=88*
Cc1ccc(-c2nc3ccccc3[nH]2)cn1	3%	8%	26%	8%	15%	-16%	/	/	/
COc1cc(OC)c(OC)cc1/C=C1\Oc2cc(OS(C)(=O)=O)ccc2C1=O	?	?	20µM*	11µM*	-29%	50µM*	35*	-30	17	POLB inh gel=96*
COC(=O)c1ccc(CSc2nc3scc(-c4cccs4)c3c(=O)[nH]2)o1	?	?	?	20µM*	-9%	?	32*	-9	22	POLB inh gel=98*
O=C(Cn1cnc2sc(-c3ccccc3)cc2c1=O)NCc1ccco1	32µM*	56µM*	10µM*	7.9µM*	?	7.1µM*	7.1*	-10	18
Cc1ccc(C(=O)Oc2ccc(C(=O)COC(=O)C3CC(=O)N(Cc4ccco4)C3)cc2)cc1 (centres undefined)	45µM*	?	4.5µM*	16µM*	-24%	13µM*	14*	-11	13
Cc1c(CN2CCC(n3nccc3NC(=O)C3CC3)CC2)[nH]c2ccccc12	0%	8%	20%	-6%	-12%	1%	/	/	/
CCOc1ccc(C(=O)Nc2ccc(NC(=O)c3ccccc3)c(C)c2)cc1[N+](=O)[O-]	-2%	-28%	153%	20µM*	-4%	-23%	18*	-3	42
CCOC(=O)c1c(Nc2cccc(O)c2)nnc(-c2ccccc2)c1-c1ccccc1	2%	/	12%	15%	?	-26%	/	/	/
CCn1c(=NC(=O)c2ccc(N3C(=O)CCC3=O)cc2)sc2c(OC)ccc(OC)c21	?	-33%	16µM*	10µM*	?	?	?	-33	57	POLB inh gel=98*
Cc1ccc(NC(=O)c2nc3nccc(C)n3n2)cc1S(=O)(=O)N1CCCCC1	-3%	8%	4%	/	-17%	9%	/	/	/
CCCNC(=O)c1ccccc1SCc1c(C)noc1C	0%	5%	49%	40%	3%	-4%	/	/	/
COCCCNC(=O)/C(C#N)=C/c1c(N2CCN(c3ccc(OC)cc3)CC2)nc2c(C)cccn2c1=O	-2%	1%	120%	0%	-4%	-21%	/	/	/
CC1CCc2c(sc(NC(=O)C3CCCO3)c2C#N)C1 (centres undefined)	-2%	-8%	40%	0%	0%	1%	/	/	/
O=C(O)c1cc(NS(=O)(=O)c2ccc3ccccc3c2)ccc1O	-7%	-3%	?	-13%	17%	2%	/	/	/
Cc1cccc(C(=O)O/N=C2\CCCc3ccccc32)c1	-3%	-8%	16%	1%	-17%	-10%	/	/	/
O=C(Nc1nc(-c2ccco2)c(-c2ccco2)s1)C1CC(=O)N(c2ccc3c(c2)OCCO3)C1 (centres undefined)	20µM*	13µM*	7.9µM*	8.9µM*	?	8.9µM*	?	-26	-3	POLB inh gel=97*
COc1ccc(C=NNC(=O)CCCCC(=O)NN=Cc2ccc(OC)cc2)cc1	2%	9%	12%	/	-1%	-21%	/	/	/
Cc1cc(NC(=O)CN2C(=O)S/C(=C\c3ccccc3)C2=O)no1	8%	5%	17%	29%	4%	-3%	/	/	/
CN1CCN(S(=O)(=O)c2cccc(C(=O)Nc3cc(C(N)=O)cc(C(N)=O)c3)c2)CC1	-10%	-22%	?	?	-1%	0%	/	/	/
O=C(Nc1nnc(SCc2c(Cl)cccc2Cl)s1)C1CC(=O)N(c2ccc3c(c2)OCCO3)C1 (centres undefined)	?	-19%[57.1 µM]	16µM*	7.1µM*	0%	?	?	-23	4
O=C(COC(=O)C1CC(=O)N(Cc2ccco2)C1)c1ccc(OC(=O)c2ccco2)cc1 (centres undefined)	32µM*	35µM*	18µM*	7.1µM*	?	3.2µM*	8.9*	-4	?
COc1ccc(C(=O)Nc2ccc3c(c2)C(=O)c2ccccc2C3=O)cc1OC	-10%	-33%	-5%	2.2µM*	-15%	?	22*	-15	23	POLB inh gel=70*
C=C1NN(CC#N)C(=O)N1c1ccc(OCc2ccccc2)cc1	-6%	/	16%	/	-17%	/	/	/	/
C=CCn1c(=NC(=O)c2sc3ccccc3c2Cl)sc2cc(S(N)(=O)=O)ccc21	?	-33%[57.1 µM]	26%	8.9µM*	-14%	?	14*	-9	44
O=c1[nH]c(C(Cl)Cl)nc2sc3c(c12)CCN(Cc1ccccc1)C3	?	-36%	?	13µM*	-32%	40µM*	16*	-5	4
COc1ccc(NC(=O)COC(=O)CC2Sc3ccccc3NC2=O)cc1 (centres undefined)	-15%	-3%	55%	/	-5%	2%	/	/	/
Cc1[nH]c2ccc(-c3nnc(SCC(=O)c4ccccc4F)o3)cc2c1C	-3%	-12%	-16%	-14%	-7%	4%	/	/	/
O=C(/C=C\c1ccco1)Nc1nc(-c2ccc3ccccc3c2)cs1	-15%	?	-2%	12%[57.1 µM]	-8%	-9%	/	/	/
CCOc1ccc(C(=O)/C=C/Nc2ccc(S(=O)(=O)Nc3cc(C)nc(C)n3)cc2)cc1	-32%	-18%[57.1 µM]	40µM*	8.9µM*	-17%	?	35*	-36	1	POLB inh gel=69*
